Experimental data from PubChem BioAssay (Tox21).
Results filed as inconclusive are left out. Activity calls are given as the source filed them. The call rests on the fitted dose curve; in most records, active means well fitted cell-killing curve with a large enough effect in the repeat runs; inconclusive means weak or mixed curves, or effect the other way; inactive means flat fitted curve, though single readings scatter.

Assay: cAMP Responsive Elements (CRE) small molecule antagonists, cell-based qHTS assay: qHTS cell viability counter screen (AID 2060913); further: nearly all actives have a fitted effect of over 40% in size; further: potency means the concentration at half of the fitted maximal effect
Conditions: CRE-bla HEK293T viability, CellTiter-Glo luminescence, 5 h; series mostly up to 92.4 µM; viability change, negative = cytotoxic: at the top concentration
In short: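 Viability of NKH477-stimulated (0.25 uM final) CRE-bla HEK293T cells is measured by CellTiter-Glo luminescence following 3 hrs compound exposure at 37 C.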
On the % scale 0 is the no-effect control and ±100 the full control effect.

SMILES	viability change, negative = cytotoxic	Potency
CCCCOCCOCCOCc1cc2c(cc1CCC)OCO2	-4.46% [at 42.5 µM] (inactive)	–
Cc1ccc(O)cn1	3.11% (inactive)	–
COC(=O)Cc1cccc2ccccc12	-5.2% (inactive)	–
O=C1CCCCCCCCCCCCCCO1	3.21% (inactive)	–
C=Cc1ccccc1C=C	8.51% [at 240 µM] (inactive)	–
Nc1cc(N)cc(C(=O)O)c1	0.227% (inactive)	–
CC(=O)OC[C@H]1O[C@@H](n2ncc(=O)[nH]c2=O)[C@H](OC(C)=O)[C@@H]1OC(C)=O	-0.329% [at 42.5 µM] (inactive)	–
OC(CCCN1CCCCC1)(c1ccccc1)c1ccccc1	-2.4% [at 42.5 µM] (inactive)	–
O=C(O)CCNC(=O)c1ccccc1	0.536% [at 42.5 µM] (inactive)	–
COc1ccc(-c2coc3cc(O)cc(O)c3c2=O)cc1	–	inactive
C=C(C)CNCC	–	inactive
OC[C@H]1O[C@@H]2O[C@H]3[C@H](O)[C@@H](O)[C@@H](O[C@H]4[C@H](O)[C@@H](O)[C@@H](O[C@H]5[C@H](O)[C@@H](O)[C@@H](O[C@H]6[C@H](O)[C@@H](O)[C@@H](O[C@H]7[C@H](O)[C@@H](O)[C@@H](O[C@H]8[C@H](O)[C@@H](O)[C@@H](O[C@H]1[C@H](O)[C@H]2O)O[C@@H]8CO)O[C@@H]7CO)O[C@@H]6CO)O[C@@H]5CO)O[C@@H]4CO)O[C@@H]3CO	–	inactive
Cc1[nH]cnc1CN1CCc2c(c3ccccc3n2C)C1=O	11.2% [at 42.5 µM] (inactive)	–
CC(=O)OC/C=C/c1ccccc1	1.45% (inactive)	–
Cc1ccc(S(=O)(=O)N=C=O)cc1	–	inactive
COc1c(Cl)ccc(Cl)c1C(=O)O	–	inactive
COC(=O)c1cc(Cl)ccc1[N+](=O)[O-]	0.363% (inactive)	–
CCC(C)c1cc(C(C)(C)C)c(O)c(C(C)(C)C)c1 (stereo not given)	10.7% (inactive)	–
CCCCCC/C=C/C(=O)OC	2.35% (inactive)	–
C=CCCC(=O)/C=C/C1C(C)=CCCC1(C)C (stereo not given)	-4.07% (inactive)	–

SMILES	viability change, negative = cytotoxic	Potency
CSc1ccc2c(c1)C(N1CCN(C)CC1)Cc1ccccc1S2 (stereo not given)	-14.6% [at 42.5 µM] (inactive)	–
CC(C)(C)NCCNC(C)(C)C	0.34% (inactive)	–
Cc1ccccc1N=Nc1ccc(N=Nc2c(O)ccc3ccccc23)c(C)c1	-0.0704% [at 42.5 µM] (inactive)	–
CCOC(=O)C1=NN(c2ccccc2)C(=O)C1	0.0777% (inactive)	–
CCCc1c2oc(C(=O)O)cc(=O)c2cc2c(=O)cc(C(=O)O)n(CC)c12	-1.2% [at 42.5 µM] (inactive)	–
Nc1nc2c(ncn2CCC(CO)CO)c(=O)[nH]1	6.08% [at 42.5 µM] (inactive)	–
N[C@@H](CSCCCO)C(=O)O	1.17% [at 18.9 µM] (inactive)	–
CCCCCCC(O)CCCCCCCCCCC(=O)OC (stereo not given)	0.154% (inactive)	–
Oc1ccc(Oc2ccccc2)cc1	3.29% (inactive)	–
CCOC(=O)CC	6.92% (inactive)	–
OC1OCCOC1O (stereo not given)	4.09% (inactive)	–
O=C1OC[C@H](Cc2cccc(O)c2)[C@H]1Cc1cccc(O)c1	0.982% [at 42.5 µM] (inactive)	–
CCCCOc1cc(C(=O)NCCN(CC)CC)c2ccccc2n1	-2.77% [at 42.5 µM] (inactive)	–
NC[C@H]1O[C@H](O[C@H]2[C@H](O)[C@@H](O[C@H]3O[C@H](CO)[C@@H](O)[C@H](N)[C@H]3O)[C@H](N)C[C@@H]2N)[C@H](N)[C@@H](O)[C@@H]1O	-2.98% [at 18.9 µM] (inactive)	–
Oc1cc(Cl)cc(Cl)c1Cl	–	55.8 µM (active)
Cc1nc(C2CCCCC2)c(-c2ccc(S(N)(=O)=O)c(F)c2)o1	1.33% [at 42.5 µM] (inactive)	–
Cc1ccc(C(C)(C)C)c(O)c1	-8.14% (inactive)	–
CN(C1CCCCC1)S(=O)(=O)c1ccccc1N	-2.16% (inactive)	–
COc1cc(OC)nc(NC(=O)NS(=O)(=O)Nc2ccccc2C(=O)N(C)C)n1	15.9% (inactive)	–
CC(=O)Oc1ccc(C)cc1	–	inactive

Assay: cAMP Responsive Elements (CRE) small molecule agonists, cell-based qHTS assay: qHTS cell viability counter screen (AID 2060914); further: nearly all actives have a fitted effect of over 50% in size
Conditions: CRE-bla HEK293T viability, CellTiter-Glo luminescence, 5 h; series mostly up to 92.4 µM; activity change, negative = cytotoxicity: at the top concentration
In short: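 Luminescence read-out (CellTiter-Glo, 30 min RT) of ATP-based viability in CRE-bla HEK 293T cells, run in the same wells as the β-lactamase reporter assay after 3 h compound treatment at 37 °C.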

SMILES	activity change, negative = cytotoxicity	Potency
CCCCOCCOCCOCc1cc2c(cc1CCC)OCO2	-13.4% [at 42.5 µM] (inactive)	–
Cc1ccc(O)cn1	-0.11% (inactive)	–
COC(=O)Cc1cccc2ccccc12	7.06% (inactive)	–
O=C1CCCCCCCCCCCCCCO1	2.64% (inactive)	–
C=Cc1ccccc1C=C	-1.71% [at 240 µM] (inactive)	–
Nc1cc(N)cc(C(=O)O)c1	-7.02% (inactive)	–
CC(=O)OC[C@H]1O[C@@H](n2ncc(=O)[nH]c2=O)[C@H](OC(C)=O)[C@@H]1OC(C)=O	14.2% [at 42.5 µM] (inactive)	–
OC(CCCN1CCCCC1)(c1ccccc1)c1ccccc1	-1.03% [at 42.5 µM] (inactive)	–
O=C(O)CCNC(=O)c1ccccc1	11.5% [at 42.5 µM] (inactive)	–
COc1ccc(-c2coc3cc(O)cc(O)c3c2=O)cc1	–	inactive
C=C(C)CNCC	–	inactive
OC[C@H]1O[C@@H]2O[C@H]3[C@H](O)[C@@H](O)[C@@H](O[C@H]4[C@H](O)[C@@H](O)[C@@H](O[C@H]5[C@H](O)[C@@H](O)[C@@H](O[C@H]6[C@H](O)[C@@H](O)[C@@H](O[C@H]7[C@H](O)[C@@H](O)[C@@H](O[C@H]8[C@H](O)[C@@H](O)[C@@H](O[C@H]1[C@H](O)[C@H]2O)O[C@@H]8CO)O[C@@H]7CO)O[C@@H]6CO)O[C@@H]5CO)O[C@@H]4CO)O[C@@H]3CO	–	inactive
Cc1[nH]cnc1CN1CCc2c(c3ccccc3n2C)C1=O	-12.1% [at 42.5 µM] (inactive)	–
CC(=O)OC/C=C/c1ccccc1	13% (inactive)	–
Cc1ccc(S(=O)(=O)N=C=O)cc1	–	inactive
COc1c(Cl)ccc(Cl)c1C(=O)O	–	inactive
COC(=O)c1cc(Cl)ccc1[N+](=O)[O-]	0.687% (inactive)	–
CCC(C)c1cc(C(C)(C)C)c(O)c(C(C)(C)C)c1 (stereo not given)	-3.46% (inactive)	–
CCCCCC/C=C/C(=O)OC	-2.36% (inactive)	–
C=CCCC(=O)/C=C/C1C(C)=CCCC1(C)C (stereo not given)	2.94% (inactive)	–

SMILES	activity change, negative = cytotoxicity	Potency
CSc1ccc2c(c1)C(N1CCN(C)CC1)Cc1ccccc1S2 (stereo not given)	-29.2% [at 42.5 µM] (inactive)	–
CC(C)(C)NCCNC(C)(C)C	-0.857% (inactive)	–
Cc1ccccc1N=Nc1ccc(N=Nc2c(O)ccc3ccccc23)c(C)c1	2.17% [at 42.5 µM] (inactive)	–
CCOC(=O)C1=NN(c2ccccc2)C(=O)C1	0.987% (inactive)	–
CCCc1c2oc(C(=O)O)cc(=O)c2cc2c(=O)cc(C(=O)O)n(CC)c12	0.201% [at 42.5 µM] (inactive)	–
Nc1nc2c(ncn2CCC(CO)CO)c(=O)[nH]1	3.5% [at 42.5 µM] (inactive)	–
N[C@@H](CSCCCO)C(=O)O	-12.4% [at 18.9 µM] (inactive)	–
CCCCCCC(O)CCCCCCCCCCC(=O)OC (stereo not given)	4.35% (inactive)	–
Oc1ccc(Oc2ccccc2)cc1	-17.3% (inactive)	–
CCOC(=O)CC	-1.67% (inactive)	–
OC1OCCOC1O (stereo not given)	-18% (inactive)	–
O=C1OC[C@H](Cc2cccc(O)c2)[C@H]1Cc1cccc(O)c1	-0.0714% [at 42.5 µM] (inactive)	–
CCCCOc1cc(C(=O)NCCN(CC)CC)c2ccccc2n1	0.579% [at 42.5 µM] (inactive)	–
NC[C@H]1O[C@H](O[C@H]2[C@H](O)[C@@H](O[C@H]3O[C@H](CO)[C@@H](O)[C@H](N)[C@H]3O)[C@H](N)C[C@@H]2N)[C@H](N)[C@@H](O)[C@@H]1O	-6.94% [at 18.9 µM] (inactive)	–
Oc1cc(Cl)cc(Cl)c1Cl	15.1% (inactive)	–
Cc1nc(C2CCCCC2)c(-c2ccc(S(N)(=O)=O)c(F)c2)o1	-0.0302% [at 42.5 µM] (inactive)	–
Cc1ccc(C(C)(C)C)c(O)c1	–	inactive
CN(C1CCCCC1)S(=O)(=O)c1ccccc1N	-2.68% (inactive)	–
COc1cc(OC)nc(NC(=O)NS(=O)(=O)Nc2ccccc2C(=O)N(C)C)n1	0.332% (inactive)	–
CC(=O)Oc1ccc(C)cc1	–	inactive
